29 compounds from PubChem BioAssay can be followed below.

Active and inactive are the calls of the source.

The first assay is described as follows: growth of efflux-deficient E. coli DRC39 – strain DRC39, OD650, 24 h, E. coli filamentation inducers, primary screen (AID 1178).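 Note: growth measured as culture turbidity by optical density at 650 nm; test concentration not given here.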 As to conditions: E. coli DRC39 acrAB, higher = more signal, called active from +8 up or from −8 down.
Consider `CC(C)c1nc2cc(Br)ccc2c(=O)o1`, for which the z-score was 0.692 (inactive). The same measure, in the same setting: with `CCOC(=O)C1=CCC(c2cc3ccccc3[nH]2)N(CCN2CC(C(=O)OCC)=CCC2c2cc3ccccc3[nH]2)C1` (centres undefined) the figure was 0.852 (inactive); with `O=C(NC1CC1)[C@@H]1c2ccccc2C(=O)N(CC23CC4CC(CC(C4)C2)C3)[C@H]1c1ccc(CO)cc1`, -0.0508 (inactive). On the same count and under the same terms, next, `N#Cc1ccc(NN2C(C(O)C3CC=CCC3)C=CC3C(=O)N(c4ccccc4)C(=O)C32)cc1` (centres undefined): 0.0108 (inactive).

For the compound `O=C(NCC(O)CO)C1N=C(c2ccc(OCCCO)cc2)N(c2ccccc2)O1` (centres undefined), the z-score was 0.015 (inactive). Same read-out and setting: next, `CCCC[C@H]1OB(O)C[C@H]2C1=C(COc1ccccc1)C[C@H]1C(=O)C=CC(=O)[C@H]12`: 1.78 (inactive); `COCCn1c(C(=O)N(C)C)cc2c1C[C@H]1CN(C(=O)c3ccccc3)[C@@](Cc3ccc(OC)cc3)(C(=O)OC)[C@@H]21`: -0.134 (inactive).

A short description of another assay: growth of efflux-deficient E. coli DRC39 – strain DRC39, OD650, 48 h, E. coli filamentation inducers, primary screen (AID 1179).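 Note: screen aims at cell division blockers that make cells filament.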 As to conditions: E. coli DRC39 delta-acrAB growth, higher = more signal, called active from +8 up or from −8 down.
Regarding `CC(C)(C)N1CC=CC23O[C@@H]4/C=C\CCCOC(=O)C4[C@H]2C(=O)N(CCCCCO)[C@@H]3C1=O` (some centres undefined), the z-score is -0.0503 (inactive).

On to `COCCCNC(=O)[C@@]1(CCS(=O)(=O)c2ccccc2)COC(c2ccc(OCCCO)cc2)=N1`, for which the z-score was 0.103 (inactive).

On to `O=C1NC(=O)C2C1C=CC(C(O)c1ccc(B(O)O)cc1)N2Nc1ccc(Cl)cc1Cl` (centres undefined), for which the z-score is -1.52 (inactive). Same read-out and setting: next, `CCOc1cc(C(O)C2C=CC3C(=O)N(c4ccccc4)C(=O)C3N2Nc2ccccc2F)ccc1O` (centres undefined): -0.541 (inactive); `O=C1OCCC=C[C@H]2OC34C=CCN(c5ccc6ccccc6c5)C(=O)[C@H]3N(CCO)C(=O)[C@@H]4C12` (some centres undefined): -1.42 (inactive). On the same count and under the same terms, next, `CN(C)CCCNC(=O)[C@@]1(Cc2ccccc2I)c2ccccc2C(=O)N(C2CCCCC2)[C@H]1c1ccc(CO)cc1`: -0.707 (inactive); `COc1ccc(C#Cc2ccc3c(c2)[C@]2(C(=O)N3)[C@H](C(=O)O)[C@H]3C(=O)O[C@H](c4ccccc4)[C@H](c4ccccc4)N3[C@@H]2c2ccccc2OCCO)cc1`: -0.183 (inactive); `COCCOC(=O)N1C(=O)[C@@]2(c3cc(C#CC4(O)CCCCCC4)ccc31)[C@H](c1ccc(O)cc1)N1[C@H](c3ccccc3)[C@H](c3ccccc3)OC(=O)[C@H]1[C@@H]2C(=O)N1CCCCCCC1`: 0.625 (inactive). Still for that read-out and setting: next, `[N-]=[N+]=Nc1ccccc1[C@@H]1OC(c2ccc(OCCCO)cc2)=N[C@]1(Cc1ccccc1)C(=O)NCCN1CCOCC1`: -0.382 (inactive). For `CCCCC(O)C1C=CC2C(=O)N(c3ccccc3)C(=O)C2N1Nc1ccccc1` (centres undefined), the z-score is 0.483 (inactive). Take `CC=CC(O)C1C=CC2C(=O)NC(=O)C2N1Nc1ccc(Cl)cc1Cl` (centres undefined): the z-score was -0.356 (inactive). On to `COC(=O)[C@H](Cc1ccccc1)N1CC2=CCCC=C[C@@H]2[C@H]1[C@H](O)Cc1ccccc1`, for which the z-score is -0.27 (inactive). `Cc1ccc(S[C@]2(C(=O)NC(C)C)CC(=O)N(C3CCCCC3)[C@@H]2c2ccc(CO)cc2I)cc1`: the z-score was -0.138 (inactive).

For the compound `CCCNC(=O)[C@@]1(c2ccc([N+](=O)[O-])cc2)CC(=O)N(C(C)C)[C@@H]1c1ccc(CO)cc1`, the z-score was -0.508 (inactive).

As to `COC(=O)[C@@]1(Cc2ccc(OC)cc2)[C@H]2c3cc(C(=O)N(C)C)[nH]c3C[C@H]2CN1C(=O)c1ccccc1`, the z-score was 0.192 (inactive).

Regarding `O=C1N(CCS(=O)(=O)c2ccccc2)c2ccccc2C[C@]12N=C(c1ccc(OCCCO)cc1)O[C@@H]2c1ccccc1`, the z-score was -0.0504 (inactive). Still for that read-out and setting: next, `CC1=C([C@H](O)CCc2ccccc2)[C@H](CO)n2c(=O)n(-c3ccccc3)c(=O)n2C1`: 1.35 (inactive); `O=C1O[C@H](Cc2ccccc2)[C@@H]2[C@H]3C=CCCC=C3CN2[C@H]1Cc1ccc(O)cc1`: 0.746 (inactive); `CN(C)c1ccc(C(O)C2C=CC3C(=O)N(Cc4ccccc4)C(=O)C3N2n2cnnc2)cc1` (centres undefined): 0.694 (inactive).

With `COC(=O)[C@@]1(Cc2ccc(F)cc2)[C@H]2c3cc(C(=O)N(C)C)n(CCc4ccc(O)c(O)c4)c3C[C@H]2CN1C(=O)c1ccccc1`, the z-score is 0.157 (inactive). The same measure, in the same setting: next, `CCCC[C@H]1C[C@@H]1[C@@H]1N(C(C)=O)[C@H](c2cccc(OC)c2)CC12CC2`: -0.791 (inactive); `CC(=O)OCC1C2CC[C@H]3C(OCc4ccc(F)cc4C(F)(F)F)OC[C@]4(C)[C@H]3C2=C(CN4C(=O)OC(C)(C)C)[C@H](C)C1COC(C)=O` (some centres undefined): -0.748 (inactive).
